Data on eight molecules can be found in PubChem BioAssay (NCI).

Each structure is given as a SMILES string. Compounds without any hit were thinned out: in the full panel of roughly 83,000, 20% have a hit.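 Growth was measured after 48 h exposure to one concentration of compound in 96-well plates. Values under 10 count as active.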 Unmarked numbers belong to inactive results. The source made the active and inactive calls.

Test in all cases: NCI-60 one-dose screen, 48 h (100 = growth as untreated, 0 = no growth, -100 = all killed)
Common to all, as to conditions: 10 µM unless noted

The subject of test [1] is HCT-15 colon.
In test [2] the test system is HT29 colon.
The test system of test [3] is SNB-75 CNS.
In test [4] the test system is SNB-19 CNS.
The subject of test [5] is U251 CNS.
The test system of test [6] is PC-3 prostate.
In test [7] the test system is SK-MEL-5 melanoma.
Test [8] concerns UACC-62 melanoma.
Test [9] relates to LOX IMVI melanoma.
For test [10], the system named is SK-MEL-28 melanoma.
Test [11] deals with SK-MEL-2 melanoma.
In test [12] the test system is EKVX NSCLC.
Test [13] deals with SN12C renal.
The test system of test [14] is UO-31 renal.
In test [15] the test system is TK-10 renal.
Test [16] deals with ACHN renal.
In test [17] the test system is CAKI-1 renal.
The subject of test [18] is CCRF-CEM leukemia.
Test [19] relates to MOLT-4 leukemia.

`C#CCNC(=O)[C@H](Cc1ccccc1)NC(=O)[C@]12CC[C@@H](C(=C)C)[C@@H]1[C@H]1CC[C@@H]3[C@@]4(C)CCC(=O)C(C)(C)[C@@H]4CC[C@@]3(C)[C@]1(C)CC2`: the growth in test [1] was 70.7%; in test [2], 52.9%; in [3], 99.2%; in [4], 82.6%; in test [5] it was 69.1%; in test [6] it was 33%. In addition, the growth in test [7] is 78.2%; in test [8], 59.5%; in test [9], 75.4%; in test [10] it was 98.1%; in [11] it was 86.8%; in test [12], 79%. For the same molecule, the growth is 76% in test [13]; 54% in test [14]; 65.3% in test [15]; 75.7% in test [16]; 55.4% in test [17]; 65.1% in test [18]. For the same molecule, the growth in test [19] was 46.3%.
On to `Cc1ccc(-n2c3c(c(-c4ccccc4)c2-c2ccccc2)C2=NCCN2C=N3)cc1`, for which the growth was 81.3% in test [1]; 88% in [2]; 70.5% in test [3]; 88.5% in [4]; 92% in [5]; 76.8% in test [6]. Also, the growth was 68.1% in test [7]; 75.1% in [8]; 93.6% in test [9]; 110% in test [10]; 99.3% in test [11]; 80.8% in [12]. Moreover, the growth is 85% in [13]; 68.9% in [14]; 144% in test [15]; 96.4% in test [16]; 72.9% in test [17]; 98.5% in [18]. Also, the growth in [19] was 92.9%.
Regarding `COc1cc2c(c(OC)c1OC)CCC(c1cccc(NC(=O)c3cccc(Br)c3)c1)O2` (configuration not stated), the growth in test [1] was 87.7%; in [2], 87%; in test [3] it was 86.8%; in test [4], 94.5%; in [5] it was 93.5%; in test [6], 76.1%. Moreover, the growth in [7] is 88.2%; in test [8] it was 70.1%; in test [9], 92.4%; in [10], 90.9%; in [11] it was 103%; in test [12], 84.6%. For the same molecule, the growth in test [13] was 87.6%; in [14], 79%; in [15], 91.8%; in [16], 94.2%; in test [17] it was 91.5%; in test [18], 88%. In addition, the growth in test [19] is 74.3%.
Consider `COc1ccccc1NC(=O)C1CC(c2ccc(F)cc2)=NO1` (configuration not stated), for which the growth in test [1] was 99.2%; in [2] it was 103%; in [3], 87.9%; in test [4], 96.8%; in test [5] it was 96.3%; in test [6] it was 104%. Besides, the growth in test [7] is 95.3%; in [8] it was 96%; in test [9] it was 95.5%; in test [10] it was 107%; in [11], 103%; in [12] it was 89.8%. Further, the growth was 96.3% in [13]; 82.9% in [14]; 105% in test [15]; 107% in test [16]; 95.3% in [17]; 104% in [18]. Besides, the growth in test [19] was 103%.
As for `O=c1[nH]nc(-c2ccccc2)c2sc3ncc(-c4ccc(Br)cc4)n3c12`, the growth is 94.5% in test [1]; 9.13% (active) in test [2]; 19.7% in [3]; 44.7% in [4]; 38.9% in test [5]; 50.2% in test [6]. Besides, the growth in [7] was 78.9%; in [8], 47.5%; in test [9], 36.9%; in test [10], 57.6%; in [11], 18.4%; in test [12] it was 67.3%. Besides, the growth in test [13] was 46.1%; in test [14], 73.3%; in test [15], 109%; in test [16], 75.7%; in [17], 56.1%; in [18], 22.4%. For the same molecule, the growth in test [19] is 41.7%.
Consider `CCNC(=O)Oc1ccc(/C(=C(\C)c2ccccc2)c2ccc(OCCN3CCCCC3)cc2)cc1`, for which the growth in [1] was 17%; in [2] it was -13.8% (active); in test [3], 84.7%; in test [4] it was 79.4%; in [5] it was 48.6%; in test [6], 49.7%. Further, the growth in test [7] was 62.5%; in [8], 52.4%; in test [9], 57.3%; in test [10], 47.2%; in [11], 82.8%; in test [12] it was 82%. Further, the growth is 65.2% in test [13]; 41.2% in [14]; 83.3% in [15]; 84.2% in [16]; 38.5% in [17]; 72.7% in [18]. Also, the growth in test [19] is 51%.
Turning to `COc1cccc(-c2nc3occn3c2-c2ccnc(NCCNS(=O)(=O)c3ccc(C(F)(F)F)cc3)n2)c1`, the growth in [1] was 80%; in test [2] it was 85.1%; in test [3], 87%; in test [4], 98%; in [5] it was 101%; in test [6], 77.6%. Also, the growth in [7] is 82.5%; in [8], 66.5%; in [9] it was 93.3%; in [10] it was 108%; in test [11], 98.2%; in test [12], 84.3%. Besides, the growth in [13] is 88.6%; in test [14], 66.1%; in test [15], 116%; in [16], 80.9%; in test [17], 64.3%; in test [18], 92.1%. In addition, the growth in test [19] was 75.3%.
On to `Cc1ccccc1NS(=O)(=O)c1cccc(C(=O)Nc2ccc(Br)cc2)c1`, for which the growth in test [1] was 37.3% [25 µM]; in test [2], 47.8% [25 µM]; in test [3], 53.7% [25 µM]; in test [4] it was 42.9% [25 µM]; in test [5] it was 53% [25 µM]; in test [6], 27.3% [25 µM]. Further, the growth in [7] was -38.9% [25 µM] (active); in test [8] it was 25.9% [25 µM]; in [9], 39.2% [25 µM]; in test [10] it was 60% [25 µM]; in [11], 42.9% [25 µM]; in [12], 16.6% [25 µM]. In addition, the growth is 42.9% [25 µM] in test [13]; 22.8% [25 µM] in [14]; 55.9% [25 µM] in test [15]; 47% [25 µM] in [16]; 26.2% [25 µM] in test [17]; 42.4% [25 µM] in [18]. Moreover, in test [19], the growth is 26.9% [25 µM].
